Five compounds from PubChem BioAssay can be followed below.

Assay [1] can be described thus: inhibitors of TNFa-induced NFkB p65 translocation, primary screen, imaging, HUVEC, MLSMR starter and 10KST1 sets (AID 438;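 active means inhibition above 20% together with a positive visual image hit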;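 further: compound added about 3h40 before a 20 min TNFalpha stimulation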;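 on inhibition: signal is the nuclear over cytoplasmic p65 intensity ratio per well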). As to conditions: HUVEC TNFa-induced p65 nuclear translocation; cell count: measured here: nuclei count (cytotoxicity indicator), at 2.08 µM; inhibition: at 2 µM, stronger effect = higher value, 0% TNFa-plus-vehicle, 100% no-TNFa wells.
The nature of assay [2]: reduction of polyQ htt aggregates in cells – imaging, exon1htt(103Q)mCFP cells, high-content imaging, primary screen (AID 483;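 active means visual image review flags a hit and inhibition of aggregation exceeds 20%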;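 further: compound exposure lasted 3 days before fixation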;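 on nuclei count: percent of the per-plate median nuclei count of sample wells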). The note with it: exon1htt(103Q)mCFP cell line, aggregate imaging, at 2 µM; inhibition of aggregation: stronger effect = higher value; nuclei count: measured here: cell count, toxicity.
Assay [3] is described as follows: endothelial E-selectin expression blockers – imaging, HUVEC, immunofluorescence, MLSMR starter and 10KST1 sets, primary screen (AID 487).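 On inhibition: signal is fraction of cell area covered by stained E-selectin grains.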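 On nuclei count: 100% = median nuclei count of all wells on the same plate.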 As to conditions: HUVEC TNFalpha-induced E-selectin immunofluorescence imaging, at 2 µM; inhibition: stronger effect = higher value; nuclei count: measured here: cell number, toxicity.
A short description of assay [4]: Primary imaging screen for DUSP6 inhibitors that restore phospho-Erk in transfected HeLa cells, chemical complementation (AID 609;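 active means compounds giving at least 50% inhibition in the cell-based MKP-3 phosphatase rescue imaging test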;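 on inhibition: phospho-Erk level distribution per well compared with pooled transfected vehicle control wells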). As to conditions: HeLa MKP-3 transfected, phospho-Erk imaging KS statistic, at 10 µM, cells stimulated with TPA for 15 min.
The target in assay [5] is Dual specificity protein phosphatase 6 (Homo sapiens) (UniProt Q16828). The description is as above. As to conditions: HeLa MKP-3 transfected, phospho-Erk imaging KS statistic; at 10 µM; stronger effect = higher value; cells stimulated with TPA for 15 min.
Dual specificity protein phosphatase 6 (Homo sapiens), sequence (Q16828 whole entry, looked up): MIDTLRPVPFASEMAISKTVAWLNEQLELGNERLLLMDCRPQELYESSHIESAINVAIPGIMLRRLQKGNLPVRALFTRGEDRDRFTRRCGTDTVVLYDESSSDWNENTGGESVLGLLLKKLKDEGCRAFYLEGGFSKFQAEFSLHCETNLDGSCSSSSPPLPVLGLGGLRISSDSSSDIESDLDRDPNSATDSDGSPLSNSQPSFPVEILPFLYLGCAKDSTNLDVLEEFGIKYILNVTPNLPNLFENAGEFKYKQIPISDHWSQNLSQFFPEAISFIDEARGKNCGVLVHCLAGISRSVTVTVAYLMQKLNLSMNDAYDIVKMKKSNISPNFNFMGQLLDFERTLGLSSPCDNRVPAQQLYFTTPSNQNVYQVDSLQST
The target of assay [6] is Voltage-gated potassium channel subunit beta-2 (Rattus norvegicus) (UniProt P62483). In words: inhibitors of rat Kvbeta2 reductase activity – biochemical, NADPH fluorescence, primary screen (AID 622;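 active means fluorescence slope higher than the sample average by over 3 SD, cut at about -0.22 in these data, passing the limit was not always enough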;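 further: slope of raw intensity against log time taken from 70 to 1610 s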). As to conditions: recombinant KvBeta, 4-cyanobenzaldehyde reduction, at 10 µM, stronger effect = higher value.
Voltage-gated potassium channel subunit beta-2 (Rattus norvegicus), sequence (P62483 whole entry, looked up): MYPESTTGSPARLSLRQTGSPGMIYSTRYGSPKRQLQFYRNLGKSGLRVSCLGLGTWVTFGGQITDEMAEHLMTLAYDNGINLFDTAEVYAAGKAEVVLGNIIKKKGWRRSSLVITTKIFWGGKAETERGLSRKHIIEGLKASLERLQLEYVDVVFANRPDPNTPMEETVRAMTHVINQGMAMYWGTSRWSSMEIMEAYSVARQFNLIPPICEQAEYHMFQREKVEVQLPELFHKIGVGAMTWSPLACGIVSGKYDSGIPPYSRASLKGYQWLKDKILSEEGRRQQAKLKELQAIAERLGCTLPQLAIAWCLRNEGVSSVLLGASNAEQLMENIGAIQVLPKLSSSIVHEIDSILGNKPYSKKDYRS
For assay [7] the target is unchanged. The experiment in a line: enhancers of rat Kvbeta2 NADPH turnover – biochemical, NADPH fluorescence, primary screen (AID 623;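 active means NADPH fluorescence slope more negative than the mean of all samples by about 3 SD, 99.7% confidence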;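 further: fluorescence intensity change per second fitted from 20 to 320 s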). As to conditions: Recombinant KvBeta, NADPH fluorescence decrease slope, 10 min; at 10 µM; stronger effect = lower value.
For assay [8], the target named is Alpha-2C adrenergic receptor (Homo sapiens) (UniProt P18825). In words: compounds altering alpha2C-coupled GIRK flux – cell-based, HEK293 alpha2C/GIRK1/2, thallium flux, primary screen (AID 624;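 active means fluorescence slope after compound addition differing from the mean of all screened samples at 99.7% confidence, in either direction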;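 further: slope of fluorescence ratio to pre-addition baseline per second over 15 to 24 s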). The note with it: thallium flux BTC fluorescence, at 10 µM, actives lie on both sides.
Alpha-2C adrenergic receptor (Homo sapiens), sequence (P18825 whole entry, looked up): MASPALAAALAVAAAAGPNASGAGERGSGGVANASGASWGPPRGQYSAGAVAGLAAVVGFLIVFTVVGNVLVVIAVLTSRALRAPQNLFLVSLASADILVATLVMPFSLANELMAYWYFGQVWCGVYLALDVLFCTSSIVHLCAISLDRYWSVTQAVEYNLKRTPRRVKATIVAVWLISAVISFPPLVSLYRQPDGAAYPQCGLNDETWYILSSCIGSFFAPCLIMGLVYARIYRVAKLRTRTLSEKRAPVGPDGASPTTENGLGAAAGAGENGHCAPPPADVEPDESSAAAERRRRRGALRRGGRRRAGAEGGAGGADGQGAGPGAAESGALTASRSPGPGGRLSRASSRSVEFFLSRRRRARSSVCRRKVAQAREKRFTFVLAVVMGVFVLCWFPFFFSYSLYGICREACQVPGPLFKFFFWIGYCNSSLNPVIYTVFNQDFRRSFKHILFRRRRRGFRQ
Assay [9] deals with Muscarinic acetylcholine receptor M4 (Homo sapiens) (UniProt P08173). In words: M4-linked GIRK flux change, two-sided – cell-based, HEK293 M4/GIRK, thallium flux, BTC-AM, M4 allosteric agonist project, primary screen (AID 625;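 active means fluorescence slope after compound addition differing from the mean of all tested samples at 99.7% confidence, mostly higher but some lower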;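 further: thallium influx through GIRK channels coupled to M4 in HEK293 cells with BTC-AM dye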). As to conditions: at 10 µM, actives lie on both sides.
Muscarinic acetylcholine receptor M4 (Homo sapiens), sequence (P08173 whole entry, looked up): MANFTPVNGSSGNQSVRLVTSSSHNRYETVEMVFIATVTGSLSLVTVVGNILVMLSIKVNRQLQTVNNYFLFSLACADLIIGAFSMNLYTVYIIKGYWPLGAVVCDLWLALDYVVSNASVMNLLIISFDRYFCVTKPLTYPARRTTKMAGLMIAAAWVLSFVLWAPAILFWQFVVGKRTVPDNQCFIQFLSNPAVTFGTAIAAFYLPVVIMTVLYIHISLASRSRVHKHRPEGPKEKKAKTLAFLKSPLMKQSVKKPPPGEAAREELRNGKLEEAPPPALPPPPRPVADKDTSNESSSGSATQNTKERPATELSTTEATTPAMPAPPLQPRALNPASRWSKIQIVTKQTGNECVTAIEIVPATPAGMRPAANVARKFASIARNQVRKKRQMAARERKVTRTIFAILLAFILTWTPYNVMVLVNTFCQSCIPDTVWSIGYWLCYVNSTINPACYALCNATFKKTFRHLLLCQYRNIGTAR
Assay [10] can be described thus: inhibitors of larval lipid processing in zebrafish, primary screen, whole organism, PED6 fluorescence, gall bladder and intestine (AID 686;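 active means a full or partial loss of lipid-probe fluorescence in the fish gall bladder, intestine or both, judged by eye; inactive means no fluorescence loss, or compound toxic to the fish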;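 further: larvae 5 to 7 days old with five fish per well; signal comes from phospholipase A2 cleavage of quenched PED6 carried via bile; overnight exposure to compound and PED6 before scoring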). The note with it: Zebrafish larvae PED6 lipid processing, fluorescence scoring; screened at 20 µM (by protocol).
The nature of assay [11]: loss of swimming-algae plug formation – whole organism, Chlamydomonas reinhardtii, WT vs cilia-less mutant, absorbance, 96-well, primary screen (AID 463189;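 active means inhibition at or above 50% relative to wild type and mutant plate controls; inactive means inhibition below 50%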;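 further: 0% = wild type cc124 cells in DMSO and 100% = ciliumless bld1 mutant cells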). The note with it: Chlamydomonas reinhardtii gravitaxis, OD600 absorbance, 2 days; at 10 µM; stronger effect = higher value.
Assay [12] can be described thus: blockers of RIG-like receptor reporter activation – cell-based, Sendai virus stimulus, luciferase, 10K MLSCN set, TLR/RLR signaling modifier project, primary screen (AID 602276;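 active means inhibition at or above 50% at 10 µM; inactive means inhibition below 50%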;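 further: firefly luciferase from ISG56 promoter only with Renilla not read in this screen; 0% = Sendai virus plus DMSO and 100% = medium plus DMSO without virus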). The note with it: HEK293 RL24 IRF3 luciferase reporter, at 10 µM, stronger effect = higher value. For orientation: A reporter such as luciferase makes a cellular process visible.
A short description of assay [13]: TLR3 IRF3 reporter activation blockers – cell-based, poly I:C stimulus, luciferase, 10K MLSCN set, primary screen (AID 602277;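 active means inhibition of the reporter signal at or above 50%; inactive means inhibition below 50%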). As to conditions: HEK293-TLR3 RL24 IRF3 luciferase reporter, at 10 µM, stronger effect = higher value.
[14] abbreviates: measured here: cell density z-score.
Setting [15] is: measured here: nuclear c-Myc green intensity z-score.
[16] abbreviates: measured here: nuclear pErk red intensity z-score, stronger effect = higher value.

The source made the active and inactive calls.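 How the source made its calls, unless noted: active means visually confirmed hit in the image check and inhibition above 20%; inconclusive means visually confirmed hit but inhibition not above 20%; inactive means no visual hit in the image check.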

Usually inhibition stands for the relative decrease from the control value, in per cent. For the compound `c1ccc(-c2ccc(C(c3ccccc3)n3ccnc3)cc2)cc1` (stereo not given), the cell count in assay [1] worked out at 591. Further, the inhibition is 2% (inactive) in assay [1]; -58.4% (inactive) in assay [3]; 16.8% (inactive) in [5]; 13.3% (inactive) in [11]; 2.51% (inactive) in [12]; 18.2% (inactive) in assay [13]. The inhibition of aggregation in assay [2] was 10.9% (inactive). Besides, the results for the nuclei count in assay [2] and in assay [3] were 91.4% and 106%, respectively. The z-score is -1.14 in [4] (setting [14]), 0.79 in assay [4] (setting [15]) and -0.101 in assay [4] (setting [16]). Besides, the fluorescence slope in [6] was -0.555 (inactive); in [9] it was 0.00623 (inactive). Besides, the NADPH fluorescence slope in assay [7] is -3.5e-05 (inactive). For the same compound, the slope in assay [8] is 0.00412 (inactive). Besides, in assay [10], the compound was classed as inactive.
Consider `CCOC(=O)CSC1=C(C#N)C(c2ccc(C)cc2)C(C(=O)OC)C(=O)N1` (stereo not given), for which the cell count in assay [1] came out at 643. The inhibition was 4.3% (inactive) in assay [1]; -39.2% (inactive) in assay [3]; 2.92% (inactive) in [5]; 6.69% (inactive) in assay [11]; -15.1% (inactive) in assay [12]; -12.7% (inactive) in [13]. The inhibition of aggregation in assay [2] was -1.7% (inactive). Further, the nuclei count in assay [2] turned out to be 81.9%; in assay [3], 133%. In addition, the z-score in [4] (setting [14]) was 0.598; in [4] (setting [15]) it was 0.472; in assay [4] (setting [16]), -0.921. Moreover, the figures for the fluorescence slope in assay [6] and in assay [9] were -0.474 (inactive) and 0.00679 (inactive), respectively. For the same compound, in assay [7], the NADPH fluorescence slope is -8.1e-06 (inactive). Moreover, the slope in assay [8] is 0.00434 (inactive). In assay [10], the call was inactive.
For the compound `O=C(CCN1C(=O)c2ccccc2C1=O)OCN1C(=O)c2ccccc2C1=O`, the cell count in assay [1] came out at 490. Moreover, the inhibition in [1] is 2.7% (inactive); in assay [3], -112% (inactive); in assay [5], 29.7% (inactive); in [11], 1.44% (inactive); in assay [12] it was -10.1% (inactive); in assay [13] it was -11.6% (inactive). For the same compound, the inhibition of aggregation in assay [2] is 10% (inactive). Also, the nuclei count in assay [2] was determined as 95.1%; in assay [3], 151%. Besides, the z-score was 0.766 in assay [4] (setting [14]), -1.53 in assay [4] (setting [15]) and -0.92 in [4] (setting [16]). Further, the fluorescence slope in assay [6] is -0.336 (inactive); in [9], 0.00607 (inactive). In [7], the NADPH fluorescence slope is 4.5e-07 (inactive). Further, the slope in assay [8] was 0.00721 (inactive). Moreover, in assay [10], the result was inactive.
On to `CN(C)C(CN1C(=O)C2CC=CCC2C1=O)c1cn(C)c2ccccc12` (stereo not given), for which the cell count in assay [1] was determined as 665. For the same compound, the inhibition is 2.5% (inactive) in [1]; -48.8% (inactive) in assay [3]; -3.95% (inactive) in assay [5]; -7.45% (inactive) in assay [11]; 24.3% (inactive) in assay [12]; 46.8% (inactive) in [13]. Further, in assay [2], the inhibition of aggregation is 12.2% (inactive). The nuclei count in assay [2] was 99.9%; in [3] it was 124%. In addition, the results for the z-score in assay [4] (setting [14]), in assay [4] (setting [15]) and in assay [4] (setting [16]) were -1.61, 2.35 and 0.886, respectively. In addition, the fluorescence slope in assay [6] is -0.474 (inactive); in assay [9], 0.00462 (inactive). Moreover, the NADPH fluorescence slope in [7] is -2.6e-05 (inactive). Moreover, the slope in [8] was 0.00544 (inactive). In addition, the compound was classed as inactive in [10].
In the case of `O=C(O)CC1Sc2nc3ccccc3n2C1=O` (stereo not given), the cell count in assay [1] worked out at 532. Further, the inhibition in [1] was -9% (inactive); in [3], -22.4% (inactive); in assay [5] it was 15.9% (inactive); in assay [11], 27.7% (inactive); in assay [12], 13.8% (inactive); in assay [13] it was 12.9% (inactive). In assay [2], the inhibition of aggregation is -11.5% (inactive). Besides, the nuclei count came to 89% in assay [2] and 116% in assay [3]. Further, the figures for the z-score in assay [4] (setting [14]), in assay [4] (setting [15]) and in assay [4] (setting [16]) were -0.312, -0.637 and -0.43, respectively. In addition, the values for the fluorescence slope in assay [6] and in [9] were -0.49 (inactive) and 0.00487 (inactive), respectively. Further, in [7], the NADPH fluorescence slope is -1.3e-05 (inactive). For the same compound, in assay [8], the slope was 0.00572 (inactive). Also, in [10], the call was inactive.
